# Data: PubChem BioAssay AID1850 (Southern Research Specialized Biocontainment Screening …, 2009)
# In all, about 310,000 compounds went through this assay and about 1,000 (0.32%) were called active. The list is a sample of the results. Potency and affinity values are given separately. Values without a mark were called inactive. No rule for the calls is given here.
# Experiment: PhoP regulon inhibitors, Salmonella typhi PhoP promoter GFP reporter, confirmatory (AID 1850);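 also: 0% = induced wells with vehicle and 100% = uninduced wells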
# Details: fluorescence, 4 h, at 50 µM, active compounds read high
row,SMILES,inhibition
1,COc1cc(CCC(=O)OCC(=O)Nc2ccc(C)cc2Cl)cc(OC)c1OC,-0.48%
2,Cc1ccc(S(=O)(=O)Nc2nncs2)cc1,-8.26%
3,CC(CCN1CCN=C1Nc1ccccc1)c1ccccc1 (stereo not drawn),0.31%
4,COc1ccccc1CNC(=O)CCC(=O)N1C[C@H]2C[C@@H](C1)c1cccc(=O)n1C2,0.48%
5,CCOCC(=O)Nc1nnc(SCCOC)s1,-8.99%
6,O=C(CC(n1cncn1)C(Cl)(Cl)Cl)c1ccc([N+](=O)[O-])cc1 (stereo not drawn),-2.18%
7,CC(=O)NC(CC(=O)c1ccc([N+](=O)[O-])cc1)C(Cl)(Cl)Cl (stereo not drawn),-10.7%
8,O=C(CSC1=NC(=O)C(c2ccccc2)C(=O)N1)Nc1ccccc1[N+](=O)[O-] (stereo not drawn),0.46%
9,Cc1ccccc1-n1ncc2c1CC(C)(C)CC2NC(=O)C1CCC1 (stereo not drawn),6.32%
10,N/C(=N\OS(=O)(=O)c1ccccc1)c1ccncc1,6.44%
11,N/C(=N\OC(=O)COc1ccc2ccccc2c1)c1cccnc1,-4.96%
12,N/C(=N\OC(=O)c1ccc(Cl)cc1)c1cccnc1,8.82%
13,N/C(=N\OC(=O)c1ccccc1)c1cccnc1,-1.82%
14,N/C(=N\OS(=O)(=O)c1ccc2ccccc2c1)c1ccncc1,9.71%
15,N/C(=N\OS(=O)(=O)c1ccc(Cl)cc1)c1ccncc1,-3.25%
16,O=C(COC(=O)c1ccc([N+](=O)[O-])o1)Nc1cccc(S(=O)(=O)N2CCCCC2)c1,9.11%
17,CC(=O)N(C)c1ccc(NS(=O)(=O)c2cc(Cl)ccc2Cl)cc1,-11.6%
18,CCOC(=O)C1C(=O)C=C(c2cccs2)CC1c1ccccc1C (stereo not drawn),-6.96%
19,CCCCOc1ccc(C(=O)N2CC(C)OC(C)C2)cc1 (stereo not drawn),-8.56%
20,CC1CN(C)C(C)CC1OC(=O)C(c1ccccc1)c1ccccc1 (stereo not drawn),-11.9%
21,Cc1ccc(N2OC3C(=O)NC(=O)C3C2c2ccco2)cc1 (stereo not drawn),-16%
22,COc1ccc(C(=O)Cn2nc(CNc3ccc(Br)cc3)[n+]3c2CCCCC3)cc1,1.1%
23,Cc1ccc(C(C)C)c(OCc2nn(CC(=O)c3ccc(Cl)cc3)c3[n+]2CCCCC3)c1,-26.5%
24,O=C(Cn1nc(CNc2ccc(Cl)cc2)[n+]2c1CCCCC2)c1ccccc1,-5.48%
25,COc1ccc(NCc2nn(CC(=O)c3ccc(Br)cc3)c3[n+]2CCCCC3)cc1,8.75%
26,COC(=O)CNC(c1ccccc1)c1cc(Cl)ccc1NC(=O)c1cccc(Cl)c1 (stereo not drawn),-1.38%

row,SMILES,inhibition
1,CCCCOc1ccc(Cc2cnc(N)nc2N)cc1,-18.3%
2,COCc1cnc(C)nc1N,-2.28%
3,COc1ccccc1OCc1nc2ccccc2n1C,-1.73%
4,O=C(NNC(=O)C(c1ccccc1)c1ccccc1)c1cccs1,-3.78%
5,CN1CCN(c2ccc(NC(=O)c3ccc(Br)o3)cc2)CC1,-0.39%
6,CN1CCN(c2ccc(NC(=O)c3ccc(-c4ccc(Cl)cc4)o3)cc2)CC1,14.7%
7,Cc1ccc(NC(=O)CSc2nnc(CNC(=O)c3ccco3)o2)cc1Cl,-4.93%
8,CCCCC(=O)NC(=S)NNC(=O)CCc1ccccc1,-4.48%
9,CCCCC(=O)NNC(=S)NC(=O)C(c1ccccc1)c1ccccc1,-0.63%
10,CCCCC(=O)NC(=S)Nc1cccc(NC(=O)CC)c1,-1.01%
11,CCCCC(=O)NNC(=S)NC(=O)c1ccc(C)cc1,12.1%
12,CCCCCC(=O)NC(=S)NC1C2CC3CC(C2)CC1C3 (stereo not drawn),14.6%
13,CCCCCC(=O)NNC(=S)NC(=O)c1ccc([N+](=O)[O-])cc1,-13%
14,CCCCC(=O)NC(=S)NNC(=O)CC#N,15.9%
15,CCCCCCCC(=O)NNC(=O)CCC(=O)O,-4.06%
16,O=C(CNc1cccc(S(=O)(=O)N2CCOCC2)c1)N1CCc2ccccc21,-12.4%
17,Cc1cc(-n2c(=S)sc3c(=O)n(-c4ccc(F)cc4)c(SCC(=O)O)nc32)ccc1Cl,2.23%
18,CN(c1ccccc1)S(=O)(=O)c1ccc(NC(=O)c2ccc(F)cc2)cc1,-3.04%
19,Cc1cc(OCC(=O)Nc2ccc(OCc3ccccc3)cc2)nc(C(C)C)n1,-4.55%
20,O=C(CCn1cnc(-c2ccccc2)c1-c1ccccc1)N/N=C/c1ccccc1O,-2.92%
21,COc1cccc(-c2ccc(SCC(=O)NC3CCCC3)nn2)c1,-7.47%
22,CCN1CCN(C(=O)CCS(=O)(=O)c2cc3c(cc2Cl)NC(=O)CO3)CC1,12.4%
23,CCn1c(C)cc(/C=C2/SC(=S)N(CC(=O)O)C2=O)c1C,6.61%
24,O=C(Oc1cccc(NC(=O)c2ccco2)c1)c1cccc(S(=O)(=O)N2CCCCC2)c1,2.38%
25,Cn1c(=N)n(CC(=O)c2ccc(Br)s2)c2ccccc21,-0.89%
26,CCN(CC)CCn1c(=N)n(CC(=O)c2ccc(Br)s2)c2ccccc21,14.1%

row,SMILES,inhibition
1,CCn1c(=N)n(CC(=O)c2ccc(Br)s2)c2ccccc21,11.2%
2,N=c1n(CC(=O)c2cccs2)c2ccccc2n1Cc1ccccc1,11.7%
3,CCc1cc(CNC(=O)C2CCC(=O)N(CCc3ccc(OC)cc3)C2)on1 (stereo not drawn),-3.38%
4,CCOC(=O)C1=C(c2ccccc2)NC(N)=NC1c1ccc(OCc2ccc(Cl)cc2)c(OC)c1 (stereo not drawn),0.34%
5,CCOC(=O)C1=C(c2ccccc2)Nc2ncnn2C1c1ccc(C(=O)O)cc1 (stereo not drawn),-0.92%
6,Cc1ccc(SCc2cc(=O)[nH]c(N3CCOCC3)n2)cc1,4.21%
7,C#CCOCCOCCOCCNc1nc(N2CCN(C(=O)CCCCCCCCCCNC(=O)[C@H](CCCCN)n3cc(CCCC(=O)O)nn3)CC2)nc(N2CCN(C(=O)CCCCCCCCCCNC(=O)[C@H](CCCCN)n3cc(CCCC(=O)O)nn3)CC2)n1,0.23%
8,C#CCOCCOCCOCCNc1nc(N2CCN(C(=O)CCCCCCCCCCNC(=O)[C@H](CCCCN)n3cc(C)nn3)CC2)nc(N2CCN(C(=O)CCCCCCCCCCNC(=O)[C@H](CCCCN)n3cc(CCCC(=O)O)nn3)CC2)n1,-29.8%
9,C#CCOCCOCCOCCNc1nc(N2CCN(C(=O)CCCCCCCCCCNC(=O)Cn3cc(C[C@@H](C)O)nn3)CC2)nc(N2CCN(C(=O)CCCCCCCCCCNC(=O)[C@H](CCCN=C(N)N)n3cc(C[C@@H](C)CC)nn3)CC2)n1,25.7%
10,C#CCOCCOCCOCCNc1nc(N2CCN(C(=O)CCCCCCCCCCNC(=O)[C@H](CCCCN)n3cc(CCO)nn3)CC2)nc(N2CCN(C(=O)CCCCCCCCCCNC(=O)[C@H](CCCCN)n3cc(CCCC(=O)O)nn3)CC2)n1,-30.2%
11,C#CCOCCOCCOCCNc1nc(N2CCN(C(=O)CCCCCCCCCCNC(=O)[C@H](CCCCN)n3cc(CCCC(=O)O)nn3)CC2)nc(N2CCN(C(=O)CCCCCCCCCCNC(=O)[C@H](CCCN=C(N)N)n3cc(C[C@@H](C)CC)nn3)CC2)n1,13.7%
12,C#CCOCCOCCOCCNc1nc(N2CCN(C(=O)CCCCCCCCCCNC(=O)[C@H](CCCCN)n3cc(C[C@@H](C)CC)nn3)CC2)nc(N2CCN(C(=O)CCCCCCCCCCNC(=O)[C@@H]([C@H](C)O)n3cc(C)nn3)CC2)n1,51.8%
13,C#CCOCCOCCOCCNc1nc(N2CCN(C(=O)CCCCCCCCCCNC(=O)[C@@H](CCSC)n3cc(CCO)nn3)CC2)nc(N2CCN(C(=O)CCCCCCCCCCNC(=O)[C@H](CCCN=C(N)N)n3cc(C[C@@H](C)CC)nn3)CC2)n1,-10.5%
14,COc1ccccc1/C=N/NC(=O)c1nnn(-c2nonc2N)c1CSC1=NCCS1,-3.46%
15,COc1cc(/C=C/C(=O)Nc2ccncc2)cc(OC)c1OC,9.98%
16,Cc1nn(-c2ccccc2)c(N2CCCC2)c1/C=N/NC(=O)c1cc(-c2cccs2)nc2ccccc12,-12.2%
17,CCOC(=O)C1(CCCc2ccccc2)CCN(C(=O)CCN2CCCCC2=O)CC1,-9.1%
18,O=C(c1ccc(COc2ccccc2Cl)o1)N1N=C(C(F)F)CC1(O)C(F)F (stereo not drawn),-0.36%
19,Cc1ccc(C(O)P(=O)(Oc2ccccc2)Oc2ccccc2)cc1 (stereo not drawn),-35.5%
20,COc1ccc(NC(=O)CCN2C(=O)C3CC=C(Cl)CC3C2=O)cc1 (stereo not drawn),-3.04%
21,C#CCOCCOCCOCCNc1nc(N2CCN(C(=O)CCCCCCCCCCNC(=O)[C@@H](CCC(=O)O)n3cc(CCCCCN)nn3)CC2)nc(N2CCN(C(=O)CCCCCCCCCCNC(=O)[C@H](CO)n3cc(CCCSC)nn3)CC2)n1,-11.4%
22,C#CCOCCOCCOCCNc1nc(N2CCN(C(=O)CCCCCCCCCCNC(=O)[C@H](CO)n3cc(CCCSC)nn3)CC2)nc(N2CCN(C(=O)CCCCCCCCCCNC(=O)[C@H](CCCCN)n3cc(C[C@@H](C)CC)nn3)CC2)n1,-5.02%
23,C#CCOCCOCCOCCNc1nc(N2CCN(C(=O)CCCCCCCCCCNC(=O)[C@@H](CCC(=O)O)n3cc(CCCCCN)nn3)CC2)nc(N2CCN(C(=O)CCCCCCCCCCNC(=O)[C@H](CCCCN)n3cc(C[C@@H](C)CC)nn3)CC2)n1,-7.23%
24,C#CCOCCOCCOCCNc1nc(N2CCN(C(=O)CCCCCCCCCCNC(=O)[C@H](CO)n3cc(CCCSC)nn3)CC2)nc(N2CCN(C(=O)CCCCCCCCCCNC(=O)[C@H](CCCN=C(N)N)n3cc(C[C@@H](C)CC)nn3)CC2)n1,25.4%
25,C#CCOCCOCCOCCNc1nc(N2CCN(C(=O)CCCCCCCCCCNC(=O)Cn3cc(C[C@@H](C)O)nn3)CC2)nc(N2CCN(C(=O)CCCCCCCCCCNC(=O)[C@H](CCCCN)n3cc(C[C@@H](C)CC)nn3)CC2)n1,14.8%
26,C#CCOCCOCCOCCNc1nc(N2CCN(C(=O)CCCCCCCCCCNC(=O)[C@@H](CCC(=O)O)n3cc(CCCCCN)nn3)CC2)nc(N2CCN(C(=O)CCCCCCCCCCNC(=O)[C@H](CO)n3cc(CCCCCN)nn3)CC2)n1,-6.21%
